Assay outcomes (PubChem BioAssay)
PAFAH1B2 FP inh: blocks human PAF acetylhydrolase 1b catalytic subunit 2; inhibition, % at 3.39 µM; AID 492953; recombinant PAFAH1B2, FP-rhodamine activity probe, fluorescence polarization; P68402; hit rate 1.2% among 340,000;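 active = inhibition above the mean of all tested compounds plus 3 SD, cut at about 24% in these data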
Target sequence (P68402 whole entry, looked up): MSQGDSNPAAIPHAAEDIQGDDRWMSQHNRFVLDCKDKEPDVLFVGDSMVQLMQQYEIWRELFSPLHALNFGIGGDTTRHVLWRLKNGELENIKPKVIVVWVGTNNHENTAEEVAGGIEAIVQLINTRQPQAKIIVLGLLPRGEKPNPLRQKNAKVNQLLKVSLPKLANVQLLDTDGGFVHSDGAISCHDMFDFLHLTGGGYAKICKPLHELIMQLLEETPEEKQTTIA
pPAFAH inh: pPAFAH (human) enzyme inhibition; Q13093; recombinant pPAFAH, FP-rhodamine probe fluorescence polarization; inhibition, % at 3.39 µM; hit rate 1.5% among 330,000; AID 463082;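 active = inhibition above the mean inhibition across the screen plus 3 SD, cut at about 25% in these data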;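 note: inhibitors block binding of the rhodamine activity-based probe so polarization drops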
ATG4B inh: blocks human ATG4B protease cleavage of LC3 substrate | Q9Y4P1 | ATG4B cleavage of LC3-PLA2, NBD-HPC fluorescence, 1 h | inhibition, % at 8.33 µM | hit rate 0.51% among 340,000; in the data active = inhibition above about 40%
Target sequence (Q9Y4P1 whole entry, looked up): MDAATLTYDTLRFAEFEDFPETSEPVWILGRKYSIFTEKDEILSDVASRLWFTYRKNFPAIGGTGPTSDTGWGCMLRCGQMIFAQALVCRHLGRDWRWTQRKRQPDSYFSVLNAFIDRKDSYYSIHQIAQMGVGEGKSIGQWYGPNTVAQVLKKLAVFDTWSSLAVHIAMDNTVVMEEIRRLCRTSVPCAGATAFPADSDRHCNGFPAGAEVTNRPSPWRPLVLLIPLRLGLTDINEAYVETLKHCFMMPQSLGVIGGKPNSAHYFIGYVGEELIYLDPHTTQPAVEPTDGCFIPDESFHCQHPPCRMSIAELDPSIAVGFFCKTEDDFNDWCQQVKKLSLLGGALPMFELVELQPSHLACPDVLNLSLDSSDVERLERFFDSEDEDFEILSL
PAFAH1B3 FP inh: blocks human PAF acetylhydrolase 1B catalytic subunit 3. Q15102. recombinant PAFAH1B3, FP-rhodamine probe, fluorescence polarization. inhibition, % at 3.39 µM. hit rate 0.28% among 340,000. AID 492972;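 active = inhibition above the screen-wide average of all tested compounds plus 3 SD, cut at about 25% in these data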
DAGLB inhibitor: blocks human DAGLB lipase activity | HEK293T DAGLB membrane lysate, EnzChek fluorogenic substrate | inhibition, % at 5.17 µM | hit rate 0.059% among 340,000 | AID 504411; in the data active = inhibition above about 34%
PAFAH2 inh: inhibitors of human PAFAH2. recombinant PAFAH2, FP-rhodamine activity probe, fluorescence polarization. inhibition, % at 3.39 µM. hit rate 0.99% among 340,000. AID 492956;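 active = inhibition above the mean over all tested compounds plus 3 SD, cut at about 30% in these data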;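 note: inhibitors block probe labeling of enzyme so polarization drops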
ATG4B conf: ATG4B (human) inhibition, single-dose confirmed; shares compounds with ATG4B inh; ATG4B protease fluorescent substrate cleavage assay; inhibition, % at 8.33 µM; hit rate 92% among 320; AID 504757; in the data active = inhibition above about 39%
PLA2 counter: inhibits human PLA2, flagging false ATG4B inhibitors | purified PLA2, NBD-C6-HPC fluorescence, 45 min | shares compounds with ATG4B inh | AID 588402 | inhibition, % at 8.33 µM | hit rate 66% among 1,600; in the data active = inhibition above about 50%
Large screens that a line does not name were inactive (follow-up assays come after a bar, where shown). An excerpt weighted towards active compounds, which were near 3% of everything screened.

O=C(O)c1cc(Cl)c(Cl)cc1C(=O)N(Cc1ccccc1)Cc1ccccc1	ATG4B inh 43.1 | PLA2 counter 51.7
O=C1Nc2ccccc2C1=Nc1cccc([N+](=O)[O-])c1	none
O=C1[C@H](Cc2ccccc2)NCC=CC[C@H](c2ccc(Cl)cc2)N1Cc1ccccc1	PAFAH1B2 FP inh 27, ATG4B inh 57 (no result: pPAFAH inh) | PLA2 counter 70
COc1ccc(NC(=S)NNS(=O)(=O)c2ccc3ccccc3c2)c(OC)c1	none
Cc1cccc(-n2cnc3cc(C(=O)N4CCc5ccccc54)ccc32)c1	ATG4B inh 62 | PLA2 counter 64
O=C(CSc1nnc(-c2cc3ccccc3cc2O)n1Cc1ccco1)N1CCc2ccccc2C1	ATG4B inh 41 | PLA2 counter 54
COc1ccc(-n2nnnc2SCC(=O)N2CCCC2=O)cc1	none
CC(C)(C)OC(=O)N1CCC(c2c(C(=O)NCC3CCN(C4CCCC4)C3)cnn2-c2ccc(F)cc2)CC1 (stereo not drawn)	none
Cc1cccc(C)c1OCC(O)Cn1c2ccccc2c2ccccc21 (stereo not drawn)	ATG4B inh 53 | PLA2 counter 61
Cc1c(C#N)c(O)[nH]c(=O)c1N=Nc1ccc(Cl)c(C(=O)O)c1	none
COc1cc(NC(=S)NC(=O)c2ccccc2F)ccc1NC(=O)c1ccco1	none
CCc1ccccc1N1CCN(S(=O)(=O)c2cc(OC)ccc2OC)CC1	ATG4B inh 57 | PLA2 counter 52
COc1ccc(C(=O)O)cc1NC(=S)NC(=O)C(c1ccccc1)c1ccccc1	none
OC(CN1c2ccccc2Sc2ccccc21)Cn1nnc2ccccc21 (stereo not drawn)	ATG4B inh 44.4 | PLA2 counter 64.9
O=C(/C=C/c1ccco1)NCCc1ccc(F)cc1	none
COc1cc(C(N)=O)cc(Br)c1OCc1ccccc1	ATG4B inh 70 | PLA2 counter 71
O=C(CSc1nnc(COc2ccccc2)n1-c1ccccc1)c1cccs1	ATG4B inh 54.1 | PLA2 counter 54.6
CCCOc1c(Br)cc(C(N)=O)cc1OCC	ATG4B inh 42 | PLA2 counter 56
N#C/C(=C\c1cccnc1)c1ccccc1[N+](=O)[O-]	none
COc1ccccc1NC(=O)c1ccc(NC(=O)COC(=O)C2CCCO2)cc1 (stereo not drawn)	none (no result: pPAFAH inh)
CCCOC(=O)c1c(NC(=O)CCCn2nc([N+](=O)[O-])c(Cl)c2C)sc(C(=O)OC)c1C	ATG4B inh 62 | PLA2 counter 57
O=C(O)c1cc(C2CC2)nn1-c1ccccc1	none
Cc1sc2nc3c(SC(C)C(=O)O)cc(C(=O)c4ccccc4O)cn3c(=O)c2c1C (stereo not drawn)	ATG4B inh 52 | PLA2 counter 53
COC(=O)CSc1nc2cc(Cl)ccc2c(=O)n1C1CCCC1	ATG4B inh 45.9 | ATG4B conf 60.6 | PLA2 counter inactive
Cc1ccnc(NC(=O)c2ccc(NS(=O)(=O)/C=C/c3ccccc3)cc2)c1	none
O=C(COC(=O)Cc1ccc(F)cc1)NC(=O)c1ccccc1	none
Cc1ccc(-c2nnc(SCc3ccccc3F)o2)cc1	ATG4B inh 48 | ATG4B conf 69 | PLA2 counter inactive
Fc1cccc(NC(=S)NCc2ccccc2Cl)c1	ATG4B inh 40.3 | PLA2 counter inactive
O=C(COC(=O)c1cccc(F)c1)Nc1cccc(S(=O)(=O)N2CCCCC2)c1	none (no result: PAFAH1B2 FP inh, pPAFAH inh, ATG4B inh, PAFAH1B3 FP inh, PAFAH2 inh)
CCOC(=O)c1ccc(NC(=O)NCc2ccccc2)cc1	ATG4B inh 49 | PLA2 counter 56
O=C(Cc1ccc(Cl)cc1)NC1CC1	none
Cc1cc(C(=O)OCC(=O)Nc2cc(Cl)ccc2C)c(C)o1	none
O=C(NCc1ccccc1)C1COc2ccccc2O1 (stereo not drawn)	none
Oc1ccc(-c2csc(Nc3ccc4c(c3)OCO4)n2)c(O)c1	ATG4B inh 42 (no result: pPAFAH inh) | PLA2 counter 59
C=C(C)c1cccc(C(C)(C)NC(=O)N2CCN(C(=O)OCC)CC2)c1	none (no result: PAFAH1B2 FP inh, pPAFAH inh, ATG4B inh, PAFAH1B3 FP inh, PAFAH2 inh)
CC1CC(C)CN(C(=O)C2CCN(S(=O)(=O)c3ccc4c(c3)CC(C)N4C(=O)C3CC3)CC2)C1 (stereo not drawn)	ATG4B inh 43 | ATG4B conf 60 | PLA2 counter inactive
Cc1ccc(N(CC(=O)Nc2ccccc2-c2ccccc2)S(=O)(=O)c2ccccc2)cc1	none
COC(=O)C1CN(C(=O)COc2ccc(Cl)cc2C)c2ccccc2O1 (stereo not drawn)	none
O=C(COC(=O)c1cccc(S(=O)(=O)N2CCCCC2)c1)NCc1cccc(Cl)c1	none (no result: PAFAH1B2 FP inh, pPAFAH inh, ATG4B inh, PAFAH1B3 FP inh, PAFAH2 inh)
O=C1CCCC2=C1C(c1ccncc1)c1c(nc(SCc3ccccc3Cl)[nH]c1=O)N2 (stereo not drawn)	ATG4B inh 77 | PLA2 counter 81
Cc1ccc(S(=O)(=O)NCC(=O)OCC(=O)N2C(C)CCCC2C)cc1 (stereo not drawn)	none
O=C(Cc1ccccc1)NCC(=O)N1CCN(c2ccccc2F)CC1	none
COc1cc(CN2CCNC(=O)C2CC(=O)N2CCCO2)cc(OC)c1 (stereo not drawn)	none
Cc1ccc(NC(=O)CCCCCCCCCCC2COCCO2)c(C)c1 (stereo not drawn)	none
COc1ccccc1Nc1ccc2nonc2c1[N+](=O)[O-]	none
Cc1ccc(-c2ccc(/C=N/NC(N)=S)o2)cc1	none
NC(=O)NC[C@@H]1CC[C@@H](Cc2ccc(-c3ccccc3)cc2)O1	ATG4B inh 80 | PLA2 counter 81
O=C(O)CC/C(=C\c1cccc(NC(=O)c2ccccc2Cl)c1)c1nc2ccccc2s1	ATG4B inh 43 | PLA2 counter 62
CCOc1ccc(C(=O)C2CCN(CC(=O)Nc3ccccc3N3CCOCC3)CC2)cc1	ATG4B inh 44 | ATG4B conf 65 | PLA2 counter inactive
COc1cccc(Nc2ccccc2C(=O)O)c1	none
CS(=O)(=O)c1ccc2nc(NC(=O)c3ccc(NS(=O)(=O)c4cccc([N+](=O)[O-])c4)cc3)sc2c1	none
Cc1cccc(C)c1NC(=O)CN1C(=O)S/C(=C\c2cccn2-c2cccc(C(=O)O)c2)C1=O	ATG4B inh 46.9 | PLA2 counter inactive
c1ccc(-c2ccc(C(c3ccccc3)n3ccnc3)cc2)cc1 (stereo not drawn)	ATG4B inh 41 | ATG4B conf 63 | PLA2 counter inactive
CC(CC(=O)NCC1CCCO1)c1ccccc1 (stereo not drawn)	none
CC(C)(C)c1ccc(C(=O)Nc2ccccc2Cl)cc1	ATG4B inh 45.3 | PLA2 counter 55.4
O=C(O)c1ccc(NC2=C/C(=N/S(=O)(=O)c3ccccc3)c3ccccc3C2=O)cc1	PAFAH1B2 FP inh 30.3, ATG4B inh 43.0, PAFAH1B3 FP inh 63.4, PAFAH2 inh 47.9 (no result: pPAFAH inh) | ATG4B conf 60.6 | PLA2 counter inactive
O=C(Nc1ccc2nc(-c3ccco3)c(-c3ccco3)nc2c1)NC1CC1	ATG4B inh 55, PAFAH1B3 FP inh 36, PAFAH2 inh 35 (no result: pPAFAH inh) | PLA2 counter 60
Cc1ccc(C)c(OCCC(=O)OCC(=O)NC2CCCC2)c1	none
CN(CCc1cnn(C)c1)C(=O)C1CCC(=O)N(CC2CCCCC2)C1 (stereo not drawn)	none
O=C(NCCO)/C(=C\c1cccc([N+](=O)[O-])c1)NC(=O)c1cccs1	none (no result: PAFAH1B2 FP inh, pPAFAH inh, ATG4B inh, PAFAH1B3 FP inh, PAFAH2 inh)
